In PubChem BioAssay (Tox21):
Results filed as inconclusive are left out. The source made the active and inactive calls. Calls come from the whole dose curve; as a rule, active = well fitted curve in the direction sought with a large enough effect in the repeat runs; inconclusive = weak or mixed curves; inactive = no such curve, though single readings can be large; an effect the other way counts as inactive or inconclusive. Where a SMILES comes first, the peptide text is derived from it.

Tests used:
[1] = qHTS assay to identify small molecule agonists of the RXR signaling pathway - cell viability counter screen (AID 1159529);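 note: HEK 293T cells carrying an RXR-alpha UAS beta-lactamase reporter; series mostly up to about 77 µM; nearly all actives have a fitted effect of over 50% in size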
Method in brief: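 In this parallel viability measure, GeneBLAzer RXR-alpha HEK 293T cells (2% charcoal-stripped FBS) were given a 5 hr preincubation, treated with compounds 16 hr at 37 C, and read by CellTiter-Glo luminescence.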

[2] = qHTS assay to identify small molecule antagonists of the retinoid acid receptor (RAR) signaling pathway - cell viability counter screen (AID 1159551); note: nearly all actives have a fitted effect of over 35% in size
Method in brief: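 Seed C3RL4 cells; next day add compound, then retinol to 1 uM final; incubate 6 h at 37 C; add CellTiter-Glo; read luminescence after 30 min at RT.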

[3] = qHTS assay to identify small molecule agonists of the retinoic acid receptor (RAR) signaling pathway (AID 1159553)
Method in brief: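 Activation of retinol signaling was monitored via a RARE luciferase reporter in C3RL4 cells. After 6 hr compound treatment at 37 C, detection reagent was added for 30 min at room temperature before luminescence reading.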

[4] = qHTS assay to identify small molecule antagonists of the estrogen related receptor (ERR) signaling pathway from Tox21 library - cell viability counter screen (AID 1224834); note: nearly all actives have a fitted effect of over 30% in size
Method in brief: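 CellTiter-Fluor fluorescence measured; ERR cells; 17.5 h compound incubation at 37 C; 30 min reagent step.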

[5] = biological target: Luciferin 4-monooxygenase (Photinus pyralis) (UniProt P08659); experiment: qHTS assay to identify small molecule inhibitors of firefly luciferase (AID 1224835); note: series mostly up to about 120 µM; nearly all actives have a fitted effect of over 25% in size
Method in brief: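 Inhibition of purified Photinus luciferase is measured by luminescence. Substrate levels (D-luciferin, ATP) sit at their KM values. Each compound is tested in a concentration series.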

[6] = qHTS assay to identify small molecule agonists of the constitutive androstane receptor (CAR) signaling pathway - cell viability counter screen (AID 1224836); note: series mostly up to about 92 µM; nearly all actives have a fitted effect of over 45% in size
Method in brief: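 Using CellTiter-Fluor, viability of HepG2 cells harbouring hCAR and CYP2B6-2.2kb was measured following 23 h incubation with a 15-concentration compound series plus PK11195 (0.75 uM final).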

[7] = qHTS assay to identify small molecule antagonists of the constitutive androstane receptor (CAR) signaling pathway - cell viability counter screen (AID 1224837); note: series mostly up to about 92 µM; nearly all actives have a fitted effect of over 45% in size
Method in brief: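 Using CellTiter-Fluor, viability is scored in HepG2 cells stably carrying hCAR and a 2.2kb CYP2B6 reporter after 23 hr compound exposure across 15 concentrations, with CITCO present at 50 nM.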

[8] = biological target: Nuclear receptor subfamily 1 group I member 3 (Homo sapiens) (UniProt Q14994); experiment: qHTS assay to identify small molecule antagonists of the constitutive androstane receptor (CAR) signaling pathway (AID 1224838);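 note: HepG2 cells stably expressing hCAR with CYP2B6 luciferase reporter stimulated by CITCO; nearly all actives have a fitted effect of over 40% in size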
Method in brief: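 Reporter luminescence was quantified after 24 h exposure of hCAR/CYP2B6-2.2kb double-stable HepG2 cells to compounds at 15 concentrations in the presence of 50 nM CITCO final.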

[9] = biological target: Nuclear receptor subfamily 1 group I member 3 (Homo sapiens) (UniProt Q14994); experiment: qHTS assay to identify small molecule agonists of the constitutive androstane receptor (CAR) signaling pathway (AID 1224839); note: nearly all actives have a fitted effect of over 15% in size; note: potency is the fitted concentration of half-maximal effect;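 for activation: HepG2 cells stably carrying human CAR and a CYP2B6 luciferase reporter; series mostly up to about 92 µM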
Method in brief: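 Double-stable HepG2 cells (hCAR, CYP2B6-2.2kb) seeded 4 h before compound addition. Exposure 24 h with 0.75 uM PK11195 final. Luciferase detected by ONE-Glo.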

[10] = qHTS assay to identify small molecule antagonists of the retinoic acid receptor (RAR) signaling pathway (AID 1159552; note: nearly all actives have a fitted effect of over 50% in size)
Method in brief: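 C3RL4 RARE-luc cells, overnight plating; retinol 1 uM final added right after compound; 6 hr 37 C; luciferase read at 30 min RT.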
% is set by controls: 0 for no effect and ±100 for the full control effect.

Sequence of Nuclear receptor subfamily 1 group I member 3 (Homo sapiens) (Q14994 whole entry, looked up): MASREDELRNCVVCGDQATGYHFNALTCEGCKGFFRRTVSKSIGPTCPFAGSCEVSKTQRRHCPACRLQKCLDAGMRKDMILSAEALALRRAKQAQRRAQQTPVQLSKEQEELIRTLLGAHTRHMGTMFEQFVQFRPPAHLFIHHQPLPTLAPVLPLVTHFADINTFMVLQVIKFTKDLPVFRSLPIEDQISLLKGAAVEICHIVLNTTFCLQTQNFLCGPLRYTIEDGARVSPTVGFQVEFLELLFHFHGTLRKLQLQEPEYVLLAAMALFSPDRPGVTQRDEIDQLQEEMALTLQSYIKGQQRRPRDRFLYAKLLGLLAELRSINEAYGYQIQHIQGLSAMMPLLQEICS
Sequence of Luciferin 4-monooxygenase (Photinus pyralis) (P08659 whole entry, looked up): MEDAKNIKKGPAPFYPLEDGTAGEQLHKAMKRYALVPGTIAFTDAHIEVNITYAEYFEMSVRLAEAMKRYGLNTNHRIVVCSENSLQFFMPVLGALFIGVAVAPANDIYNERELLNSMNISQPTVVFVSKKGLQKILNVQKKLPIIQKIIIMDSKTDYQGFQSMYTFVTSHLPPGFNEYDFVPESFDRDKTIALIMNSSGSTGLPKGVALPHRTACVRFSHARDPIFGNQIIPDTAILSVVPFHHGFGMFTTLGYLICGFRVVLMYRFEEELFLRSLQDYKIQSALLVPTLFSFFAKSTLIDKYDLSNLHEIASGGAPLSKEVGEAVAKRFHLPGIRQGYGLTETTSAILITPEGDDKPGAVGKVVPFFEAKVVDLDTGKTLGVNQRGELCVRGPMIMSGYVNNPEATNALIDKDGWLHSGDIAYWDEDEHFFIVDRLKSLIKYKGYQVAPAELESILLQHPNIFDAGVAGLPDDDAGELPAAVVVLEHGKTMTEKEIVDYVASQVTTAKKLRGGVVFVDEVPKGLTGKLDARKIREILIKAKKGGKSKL

CC(=O)OC(C)=O
inactive: outcome [1] | outcome [2] | Potency [3] | outcome [4] | Potency [5] | outcome [6] | outcome [7] | Potency [8] | Potency [9]

C=C(C)[C@@H]1CC=C(C)C(=O)C1
inactive: outcome [1] | outcome [2] | outcome [4] | outcome [6] | outcome [7]

O=C(O)CONC(=O)c1ccccc1
inactive: outcome [1] | outcome [2] | Potency [3] | outcome [4] | Potency [5] | outcome [6] | outcome [7] | Potency [8] | Potency [9]

C[C@H]1[C@@H](c2ccccc2)NC(=O)N1C
inactive: outcome [1] | outcome [2] | Potency [3] | outcome [4] | Potency [5] | outcome [6] | outcome [7] | Potency [8] | Potency [9]

CC12CCC(C1)C(C)(C)C2O (stereo unspecified)
inactive: outcome [1] | outcome [2] | Potency [3] | outcome [4] | Potency [5] | outcome [6] | outcome [7] | Potency [8] | Potency [9]

CNCCS(=O)(=O)O
inactive: outcome [1] | outcome [2] | Potency [3] | outcome [4] | Potency [5] | outcome [6] | outcome [7] | Potency [8] | Potency [9]

CCCCC1CCC(O)CC1 (stereo unspecified)
inactive: outcome [1] | outcome [2] | Potency [3] | outcome [4] | Potency [5] | outcome [6] | outcome [7] | Potency [8] | Potency [9]

CC(=O)N[C@@H](CO)C(=O)N[C@@H](CC(=O)O)C(=O)N[C@@H](CCCCN)C(=O)N1CCC[C@H]1C(=O)O (Ac-SDKP-OH)
inactive: outcome [1] | outcome [2] | Potency [3] | outcome [4] | Potency [5] | outcome [6] | outcome [7] | Potency [8]

CCC(=O)CC
inactive: outcome [1] | outcome [2] | Potency [3] | outcome [4] | Potency [5] | outcome [6] | outcome [7] | Potency [8]

CCN(CC)CCN
inactive: outcome [1] | outcome [2] | Potency [3] | outcome [4] | Potency [5] | outcome [6] | outcome [7] | Potency [8] | Potency [9]

C=Cc1ccc(C(C)(C)C)cc1
inactive: outcome [1] | outcome [2] | Potency [3] | outcome [4] | outcome [6] | outcome [7] | Potency [8] | Potency [9]

C=CCCCCCCCCC(=O)OCCCC
inactive: outcome [1] | outcome [2] | Potency [3] | outcome [4] | Potency [5] | outcome [6] | outcome [7] | Potency [8] | Potency [9]

CCc1occc(=O)c1O
inactive: outcome [1] | outcome [2] | outcome [10] | Potency [3] | outcome [4] | outcome [6] | outcome [7] | Potency [8] | Potency [9]

COc1c2occc2c(OC)c2c(=O)cc(C)oc12
inactive: outcome [1] | outcome [2] | outcome [10] | Potency [3] | outcome [4] | outcome [6] | outcome [7] | Potency [8]
active: Potency [9] 13.3 µM

COc1cc(/C=C/C(N)=O)cc(OC)c1OC
inactive: outcome [1] | outcome [2] | Potency [3] | outcome [4] | Potency [5] | outcome [6] | outcome [7] | Potency [8]

CCCC(CC)c1ccccc1 (stereo unspecified)
inactive: outcome [1] | outcome [2] | Potency [3] | outcome [4] | Potency [5] | outcome [6] | outcome [7] | Potency [8] | Potency [9]

C=CCSSCCC
inactive: outcome [1] | outcome [2] | Potency [3] | outcome [4] | Potency [5] | outcome [6] | outcome [7] | Potency [8] | Potency [9]

CN1C[C@@H]2C[C@H]1CN2c1cc2c(cc1F)c(=O)c(C(=O)O)cn2C1CC1
inactive: activity change, negative = cytotoxicity [1] 0.369% [at 15.8 µM] | activity change, negative = cytotoxicity [2] -0.0754% [at 19 µM] | activity, negative = inhibition [10] 0.455% [at 19 µM] | Potency [3] | viability change, negative = cytotoxic [4] 5.48% [at 19 µM] | viability change, negative = cytotoxic [6] -2.13% [at 19 µM] | activity change, negative = cytotoxicity [7] -13.4% [at 19 µM] | activity, negative = inhibition [8] -6.55% [at 19 µM] | activation [9] -4.55% [at 19 µM]

CCCCOC(=O)C(C)O (stereo unspecified)
inactive: outcome [1] | outcome [2] | Potency [3] | outcome [4] | Potency [5] | outcome [6] | outcome [7] | Potency [8] | Potency [9]

Cc1ccc(C(=O)O)cc1[N+](=O)[O-]
inactive: outcome [1] | outcome [2] | Potency [3] | outcome [4] | Potency [5] | outcome [6] | outcome [7] | Potency [8] | Potency [9]

O=C1CCC(=O)N1Cl
inactive: outcome [1] | outcome [2] | outcome [10] | Potency [3] | outcome [4] | outcome [6] | outcome [7] | Potency [8] | Potency [9]

C=CC(=O)CCCCC
inactive: outcome [1] | outcome [2] | outcome [4] | Potency [5] | outcome [6] | outcome [7] | Potency [8] | Potency [9]

O=C(O)[C@H](O)c1ccccc1
inactive: outcome [1] | outcome [2] | Potency [3] | outcome [4] | Potency [5] | outcome [6] | outcome [7] | Potency [8] | Potency [9]

CC(C)C[C@@H]1[C@H](c2ccccc2)OC(=O)N1CCCN1CCCCCC1
inactive: outcome [1] | outcome [2] | Potency [3] | outcome [4] | Potency [5] | outcome [6] | outcome [7] | Potency [8] | Potency [9]

CCn1cc(C(=O)O)c(=O)c2cnc(N3CCCC3)nc21
inactive: activity change, negative = cytotoxicity [1] -1.74% [at 6.97 µM] | activity change, negative = cytotoxicity [2] 0.0795% [at 8.39 µM] | activity, negative = inhibition [10] 5.14% [at 8.39 µM] | activation [3] 1.53% [at 8.36 µM] | viability change, negative = cytotoxic [4] 0.102% [at 8.39 µM] | viability change, negative = cytotoxic [6] 6.12% [at 8.39 µM] | activity change, negative = cytotoxicity [7] 1.8% [at 8.39 µM] | activity, negative = inhibition [8] -3.92% [at 8.39 µM] | activation [9] -0.437% [at 8.39 µM]
